Measured values published in PubChem BioAssay AID492953 (The Scripps Research Institute Molecular Screening Center, 2010).
Screen size: about 340,000 compounds; about 4,200 (1.2%) were called active.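 How the source made its calls: active means inhibition above the mean of all tested compounds plus 3 SD (cut at about 24% in these data); inactive means the rest.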 The list comes from a sample in which actives are over-represented; it also holds similar structures and randomly drawn compounds.

What follows are compounds tested against Platelet-activating factor acetylhydrolase IB subunit alpha2 (Homo sapiens) (UniProt P68402) (assay: PAFAH1B2 enzyme inhibitors, primary screen, biochemical, fluorescence polarization, human (AID 492953;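 further: 0% = enzyme with DMSO and 100% = wells lacking PAFAH1B2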)). Conditions: recombinant PAFAH1B2, FP-rhodamine activity probe, at 3.39 µM, stronger effect = higher value.
Platelet-activating factor acetylhydrolase IB subunit alpha2 (Homo sapiens), sequence (P68402 whole entry, looked up): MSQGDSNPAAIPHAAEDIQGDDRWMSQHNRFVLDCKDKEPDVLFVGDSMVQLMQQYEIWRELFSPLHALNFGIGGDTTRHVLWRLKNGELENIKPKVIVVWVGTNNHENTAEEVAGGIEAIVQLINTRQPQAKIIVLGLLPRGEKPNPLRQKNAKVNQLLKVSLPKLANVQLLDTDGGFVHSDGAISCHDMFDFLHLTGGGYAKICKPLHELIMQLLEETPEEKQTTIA

Row | SMILES | inhibition
1 | Cc1cc2oc(=O)cc(CN(C)Cc3ccc(OC(F)F)cc3)c2cc1Cl | -0.62% (inactive)
2 | N/C(=N\OC(=O)CCc1ccccc1)c1ccc(Cl)cc1 | 63.8% (active)
3 | O=c1[nH]c2ccccc2s1 | 4.32% (inactive)
4 | O=C(CCC(=O)c1ccccc1)NCc1cccc(C(F)(F)F)c1 | 2.04% (inactive)
5 | COCc1[nH]nc2c1C(C1C=CCCC1)C(C#N)=C(N)O2 (configuration not stated) | 4.96% (inactive)
6 | COc1ccc(Cl)cc1NC(=O)CCS(=O)(=O)c1ccc(Br)cc1 | 10% (inactive)
7 | CCn1cc(C(=O)NC2CCCCCC2)c(=O)c2cc(S(=O)(=O)N3CCCCC3)ccc21 | 0.07% (inactive)
8 | Cc1ccc(C(=O)NCC(=O)OCC(=O)NC2CCCCCCC2)cc1 | -0.8% (inactive)
9 | CCCC(O)(c1ccccc1)C(c1ccccc1)c1ccccn1 (configuration not stated) | 0.64% (inactive)
10 | O=C(CNC1CCCCC1)NCC1(c2ccccc2)CCCC1 | 26.9% (active)
11 | CCn1c(CNC(=O)c2cc(OC)c(OC)c(OC)c2)cc2cc(C)ccc21 | 2.65% (inactive)
12 | O=C(NCCc1c[nH]c2ccc(Cl)cc12)c1ccc([N+](=O)[O-])cc1 | 3.76% (inactive)
13 | CC(=O)N1CCN(S(=O)(=O)c2cccc(C(=O)NC3CCC(C)CC3)c2)CC1 (configuration not stated) | 5.89% (inactive)
14 | CC(C=Cc1ccccc1)=NNS(=O)(=O)c1ccc([N+](=O)[O-])cc1 | 6.62% (inactive)
15 | CN(CCc1ccccn1)S(=O)(=O)c1ccc2c3c(cccc13)C(=O)N2 | -2.83% (inactive)
16 | CCCCNC(=O)N(O)C1N(/N=C/c2ccc(N(C)C)cc2)C(=S)SC1(C)C (configuration not stated) | 27.3% (active)
17 | O=C(Nc1ccccc1)N1CCC(C(=O)N2CCN(Cc3ccccc3)CC2)CC1 | 0.85% (inactive)
18 | CC(C)c1nc(CNC(=O)CC2C(=O)NCCN2Cc2cccc(F)c2F)cs1 (configuration not stated) | 3.42% (inactive)
19 | O=C(CCNS(=O)(=O)c1ccc(Br)cc1)NCC1CCCO1 (configuration not stated) | 7.29% (inactive)
20 | COCC1CCN(C(=O)C2CCC(=O)N(Cc3cccc(C(F)(F)F)c3)C2)CC1 (configuration not stated) | -0.17% (inactive)
21 | Cc1nn(-c2ccc(F)cc2)c(Cl)c1/C=C(/CCC(=O)O)c1nc2ccccc2s1 | 4.71% (inactive)
22 | CC1CCN(S(=O)(=O)c2ccc(S(=O)(=O)NCc3ccco3)cc2)CC1 | 29.6% (active)
23 | CCOC(=O)C1(Cc2ccccc2C)CCCN(C(=O)c2ccc(COC)o2)C1 (configuration not stated) | 5.55% (inactive)

Row | SMILES | inhibition
24 | Cc1cccc(NS(=O)(=O)c2ccc(C)c(C(=O)NCC(c3ccccc3)N(C)C)c2)c1 (configuration not stated) | 6.63% (inactive)
25 | Cn1cccc1C(=O)NNC(=O)COc1ccc(Br)cc1 | 6.31% (inactive)
26 | COC(=O)c1sccc1NS(=O)(=O)c1ccc(F)cc1F | 0.87% (inactive)
27 | CC(Oc1ccc2c(-c3ccccc3)cc(=O)oc2c1)C(=O)NC(Cc1c[nH]c2ccccc12)C(=O)O (configuration not stated) | 69.3% (active)
28 | O=C(Nc1ccccc1)O/N=C1/CCCc2occc21 | 5.12% (inactive)
29 | Cc1ccc(S(=O)(=O)NCCC(c2ccccc2)c2ccccc2)cc1C(=O)O | 29% (active)
30 | C=CCn1c(C23CC4CC(CC(C4)C2)C3)n[nH]c1=S | 29.8% (active)
31 | CCn1c(SCC(=O)NC2CC2)nnc1-c1ccccn1 | 8.43% (inactive)
32 | O=C(NCCc1ccccc1)c1c[nH]c2ccc(F)cc2c1=O | 3.36% (inactive)
33 | COCC1CCCN(Cc2nc(-c3ccc4c(c3)OCO4)no2)C1 (configuration not stated) | 3.45% (inactive)
34 | COc1ccc(CCNC(=S)N2CCN(S(=O)(=O)c3ccc(Cl)cc3)CC2)cc1 | 11.4% (inactive)
35 | NC(=O)COc1ccc(/C=N/NC(=O)C2CCCN2S(=O)(=O)c2ccc(Cl)cc2)cc1 (configuration not stated) | 2.71% (inactive)
36 | Cc1ccc(C(=O)O)cc1S(=O)(=O)NCC1CCCO1 (configuration not stated) | -0.69% (inactive)
37 | CC1CCCCC1NC(=O)COc1ccc(C#N)cc1 (configuration not stated) | 2.44% (inactive)
38 | Nc1cc(N)nc(SCc2ccc(Cl)cc2)n1 | 24.1% (inactive)
39 | C[C@@H](NC(=O)[C@@H]1Cc2ccccc2CN1)C(=O)NC1CCCC1 | 1.64% (inactive)
40 | O=C(O)CC/C(=C\c1cc2c(cc1Br)OCO2)c1nc2ccccc2s1 | 27.5% (active)
41 | CCCCN(C(=O)CSCc1ccc(C)cc1)c1c(N)n(Cc2ccccc2)c(=O)[nH]c1=O | 8.05% (inactive)
42 | CCCc1cc(=O)[nH]c(SCc2ccc(C#N)cc2)n1 | 25.2% (active)
43 | CCCc1[nH]nc2c1C(C1CC=CCC1)C(C#N)=C(N)O2 (configuration not stated) | 27.5% (active)
44 | Cc1cnc(NC(=O)CSc2nnc(-c3ccccc3)n2Cc2ccccc2)s1 | 7.97% (inactive)
45 | CC(Oc1ccc(Cl)cc1)C(=O)OCC(=O)Nc1ncc(Cl)cc1Cl (configuration not stated) | 30.6% (active)
46 | COc1ccc(S(=O)(=O)NCCCc2ccccc2)cc1 | 13.7% (inactive)

Row | SMILES | inhibition
47 | COc1ccc(/C=N/N(C)C2=NS(=O)(=O)c3ccccc32)cc1OC | 12% (inactive)
48 | O=C(/C=C/c1ccccc1[N+](=O)[O-])OCC(=O)N1CCCC1 | 0.91% (inactive)
49 | COc1cc(C(=O)N2C(=O)c3cccc(N)c3C2=O)cc(OC)c1OC | 1.13% (inactive)
50 | O=C1C(Cl)=C(Oc2ccccc2)C(=O)c2ccccc21 | 33.9% (active)
51 | O=C1NC2(CCCCCC2)C(=O)N1CCS(=O)(=O)Oc1ccccc1 | 7.86% (inactive)
52 | CCn1c(SCC(=O)Nc2cccc(F)c2)nnc1-c1cc2cc(Br)ccc2o1 | -4.23% (inactive)
53 | CC(C)COc1ccc(C(=O)OCC(=O)NCCC2=CCCCC2)cc1 | 2.59% (inactive)
54 | CCN(CC(=O)Nc1c(F)cccc1F)C(=O)c1ccc(-c2ccccc2)cc1 | 3.05% (inactive)
55 | CCOCCOC(=O)C1=C(C)NC(=O)NC1c1ccc2c(c1)OCO2 (configuration not stated) | -0.7% (inactive)
56 | Cc1ccc(S(=O)(=O)N2CCN(C)CC2)cc1C(=O)NC1CCCCC1 | 25.7% (active)
57 | O=C(Cc1ccc(S(=O)(=O)N2CCOCC2)s1)Nc1ccc(Br)c(C(F)(F)F)c1 | -4.41% (inactive)
58 | O=C(O)CCCCCCCCCC[n+]1ccccc1 | 1.11% (inactive)
59 | CC(C)Cn1cnc2c(SCc3ccc(Cl)cc3)nc(N)nc21 | 7.46% (inactive)
60 | N#Cc1c(-c2ccc(F)cc2)nc(-c2ccccc2)[nH]c1=O | 1.36% (inactive)
61 | COc1ccc(CCNS(=O)(=O)c2cccc([N+](=O)[O-])c2)cc1 | 13.1% (inactive)
62 | CN(C)CCNC(=O)c1ccc(Cl)c2cc3ccccc3nc12 | -1.08% (inactive)
63 | CC/C(=C(/c1ccccc1)c1ccc(OCC[N+](C)(C)C)cc1)c1ccccc1 | 8.4% (inactive)
64 | CC(NC(=S)Nc1ccc(S(N)(=O)=O)cc1)c1ccc2c(c1)OCO2 (configuration not stated) | 27.8% (active)
65 | Cc1cc(=O)[nH]c(SCc2cccc(F)c2)n1 | 3.14% (inactive)
66 | Cc1ccc(S(=O)(=O)N2CCN(C(=O)CN3C(=O)NC(C)(c4ccc(Cl)cc4)C3=O)CC2)c(C)c1 (configuration not stated) | 5.07% (inactive)
67 | CC1CCN(C(=S)c2cccc([N+](=O)[O-])c2)CC1 | 19.4% (inactive)
68 | CC(=O)Nc1ccc(S(=O)(=O)NC2(C(F)(F)F)C(=O)Nc3c2c(=O)[nH]c(=O)n3Cc2ccccc2)cc1 (configuration not stated) | 24.4% (active)
69 | O=C(NCc1ccc2c(c1)OCO2)c1c(O)nc2sccn2c1=O | 5.79% (inactive)

Row | SMILES | inhibition
70 | Clc1ccc(CSc2nnc([C@@H]3CCCN3)o2)cc1 | 24.3% (active)
71 | O=C1CCC/C=C/C[C@@H](CC(=O)N(CCO)Cc2ccccc2)C(=O)NC[C@H](c2ccccc2)O1 | -0.45% (inactive)
72 | O=C(c1cc2c(s1)CCC2)N1CCN(c2ccccc2)CC1 | 1.7% (inactive)
73 | CC1CC(=O)Nc2ccccc2N1C(=O)COc1ccc2cc(Br)ccc2c1 (configuration not stated) | 16.6% (inactive)
74 | CC[n+]1c(C)n(-c2ccccc2)c2ccc(NC(C)=O)cc21 | 1.05% (inactive)
75 | O=C(O)c1cc(S(=O)(=O)N(Cc2ccccc2)c2ccccc2)ccc1Cl | 18.7% (inactive)
76 | COc1ccccc1N1CCN(S(=O)(=O)c2ccc3c(c2)NC(=O)CS3)CC1 | -1.51% (inactive)
77 | Cc1nnc(NC(=O)CSc2nc(C3CCCCC3)nc3ccccc23)s1 | 0.98% (inactive)
78 | O=C(CNC(=O)c1cc(S(=O)(=O)N2CCOCC2)ccc1N1CCCC1)Nc1ccc(F)c(F)c1 | -4.31% (inactive)
79 | Cc1ccc(NC(=O)CCCNC(=O)c2ccc(Cl)cc2)cc1S(=O)(=O)N1CCOCC1 | 2.83% (inactive)
80 | COc1ccc(Br)cc1/C=N/Nc1ccc(S(=O)(=O)Nc2ccccc2C(=O)O)cc1[N+](=O)[O-] | 4.57% (inactive)
81 | CC1(c2ccccc2)CC(C)(C)N(C(=O)c2cc([N+](=O)[O-])cc([N+](=O)[O-])c2)c2ccccc21 (configuration not stated) | -0.31% (inactive)
82 | CSCCC(NC(=O)COc1ccccc1)C(=O)N1CCN(c2cccc(C(F)(F)F)c2)CC1 (configuration not stated) | 7.1% (inactive)
83 | CCOC(=O)[C@H]1[C@H]2COc3ccccc3[C@@H]2N2C(=O)CN(Cc3ccccc3)C(=O)[C@@]12C | -3.13% (inactive)
84 | C=CCN(c1ccc(Cl)cc1)S(=O)(=O)c1cccc(C(=O)OCC(=O)N(C)C)c1 | 27.3% (active)
85 | Cc1ccc(C2CC(c3cccc(Br)c3)n3nc(N)nc3N2)cc1 (configuration not stated) | 0.4% (inactive)
86 | CN1C(c2ccc(F)cc2)=CS/C1=C(/C#N)c1nnc2n1-c1ccccc1SC2 | 2.85% (inactive)
87 | CCc1nn(CC(=O)N2CCN(c3cc(C)ccc3C)CC2)c(=O)c2cc3occc3n12 | 2.35% (inactive)
88 | O=C(CNC(=O)OCc1ccccc1)Oc1cc2oc(=O)cc(-c3ccccc3)c2cc1Cl | 45.7% (active)
89 | Cc1ccc(NS(=O)(=O)c2ccc3c(c2)NC(=O)CO3)cc1 | 19.2% (inactive)
90 | Cc1nc2nc(C)c(NS(=O)(=O)c3ccc(C(C)(C)C)cc3)c(=O)n2[nH]1 | 16.3% (inactive)
91 | Nc1ccc2nc3c(=O)[nH]c(=S)[nH]c3nc2c1 | 33.8% (active)
92 | CC1CN(Cc2ccccc2)C(=S)NC1=O (configuration not stated) | 29.8% (active)
